# Data taken from PubChem BioAssay (NCATS).
# Results filed as inconclusive are left out. Entries that show only a call come without a potency. Active and inactive are the calls of the source. Unless noted, the call rests on the fitted dose curve; in most records, active means well fitted inhibition curve with a large enough effect; inconclusive means small, poorly fitted or top-dose-only effect; inactive means flat fitted curve, though single readings scatter.
# Experiments:
# [1] = qHTS Assay for Lipid Storage Modulators (AID 1519; calls by dose curve; further: potency means the concentration at half of the fitted maximal effect); conditions: Drosophila S3 cells, BODIPY lipid droplet/cell ratio, laser cytometry, cells loaded with oleic acid; for activity change, negative = inhibition: at 57.5 µM (top of the series)
# Outline: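 Cells seeded at 5,000 per well were treated with compounds over a concentration series and loaded with oleic acid (400 uM, as added). Lipid droplet fluorescence (488 nm excitation, 500-530 nm channel) was read by laser-scanning cytometry and normalized to 20 uM Triacsin C.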
# [2] = target: Ubiquitin carboxyl-terminal hydrolase 1 (Homo sapiens) (UniProt O94782); experiment: Inhibitors of USP1/UAF1: Pilot qHTS (AID 504865); conditions: purified USP1/UAF1, Ub-rhodamine cleavage fluorescence; series mostly up to 114 µM; further: nearly all actives have a fitted effect of over 35% in size; further: potency means the concentration at half of the fitted maximal effect;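 on activity change, negative = inhibition: rhodamine fluorescence freed from ubiquitin-rhodamine substrate followed over time; top concentration of the series differs between compounds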
# Outline: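 Kinetic fluorescence assay: 1nM USP1/UAF1, 15 min compound preincubation, then 150nM Ub-Rho; 480/540 nm.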
# [3] = target: Luciferin 4-monooxygenase (Photinus pyralis) (UniProt P08659); experiment: Biochemical firefly luciferase enzyme assay for NPC (AID 624030);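 further: purified P. pyralis luciferase at 10 nM with luciferin and ATP substrate; nearly all actives have a fitted effect of over 70% in size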; conditions: purified P. pyralis luciferase, luminescence, 5 min; series mostly up to 24.9 µM
# Outline: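 Purified P. pyralis luciferase at 10 nM in 50 mM Tris Acetate (final), luminescence read within 5 minutes of enzyme addition to compounds. Activity normalised to PTC124 versus DMSO; concentration-response curves classed by r2, magnitude and activity.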
# [4] = qHTS profiling for inhibitors of Plasmodium falciparum proliferation (AID 504749); further: potency means the concentration at half of the fitted maximal effect; on all read-outs here: nearly all actives have a fitted effect of over 60% in size; conditions: P. falciparum in erythrocytes, SYBR Green DNA, 72 h; for activity, negative = inhibition: at 28.7 µM (top of the series)
# Outline: (§1)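 P. falciparum-infected erythrocytes (0.3% parasitemia, 2.5% hematocrit) incubated with compound 72 h at 37 C, 5% CO2. Parasite DNA detected by SYBR Green after lysis, overnight at room temperature; normalised to 0.29 uM artemisinin and DMSO.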
# 3D7 = experiment: as above; conditions: P. falciparum in erythrocytes, SYBR Green DNA, 72 h; series mostly up to 12.8 µM
# Outline: as §1
# C2A = experiment: as above; conditions: P. falciparum in erythrocytes, SYBR Green DNA, 72 h; series mostly up to 12.8 µM
# Outline: as §1
# CP217 = experiment: as above; conditions: P. falciparum in erythrocytes, SYBR Green DNA, 72 h; series mostly up to 12.8 µM
# Outline: as §1
# CP237 = experiment: as above; conditions: P. falciparum in erythrocytes, SYBR Green DNA, 72 h; series mostly up to 12.8 µM
# Outline: as §1
# CP238 = experiment: as above; conditions: P. falciparum in erythrocytes, SYBR Green DNA, 72 h; series mostly up to 12.8 µM
# Outline: as §1
# CP252 = experiment: as above; conditions: P. falciparum in erythrocytes, SYBR Green DNA, 72 h; series mostly up to 12.8 µM
# Outline: as §1
# CP291 = experiment: as above; conditions: P. falciparum in erythrocytes, SYBR Green DNA, 72 h; series mostly up to 12.8 µM
# Outline: as §1
# CP297 = experiment: as above; conditions: P. falciparum in erythrocytes, SYBR Green DNA, 72 h; series mostly up to 12.8 µM
# Outline: as §1
# ECU = experiment: as above; conditions: P. falciparum in erythrocytes, SYBR Green DNA, 72 h; series mostly up to 12.8 µM
# Outline: as §1
# HB3 = experiment: as above; conditions: P. falciparum in erythrocytes, SYBR Green DNA, 72 h; series mostly up to 12.8 µM
# Outline: as §1
# PAD = experiment: as above; conditions: P. falciparum in erythrocytes, SYBR Green DNA, 72 h; series mostly up to 12.8 µM
# Outline: as §1
# PC26 = experiment: as above; conditions: P. falciparum in erythrocytes, SYBR Green DNA, 72 h; series mostly up to 12.8 µM
# Outline: as §1
# SC27B = experiment: as above; conditions: P. falciparum in erythrocytes, SYBR Green DNA, 72 h; series mostly up to 12.8 µM
# Outline: as §1
# [5] = target: Mitogen-activated protein kinase 10 (Mus musculus) (UniProt Q61831); experiment: JNK3 AlphaScreen Assay (AID 530; active means well fitted curve in either direction with a large enough effect, not every such curve was filed as active;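 further: kinase came from lysate of stimulated human HepG2 cells; signal reports phosphorylation of biotinylated GST-cJun 1-79 at Ser73 with 10 µM ATP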); conditions: JNK3 lysate, c-Jun phosphorylation; series mostly up to 25.6 µM
# Outline: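 Pre-activated (IL-1β/TNFα) JNK3 in HepG2 lysates phosphorylates biotin-GST-cJun(1-79), 10 uM ATP; anti-phospho-cJun(Ser73) AlphaScreen read at room temperature, pH 7.6 Tris buffer. Compounds pre-incubated 15 min as titrations.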
# [6] = measured here: cell count channel max response
# [7] = measured here: lipid channel max response
# Sequence of Ubiquitin carboxyl-terminal hydrolase 1 (Homo sapiens) (O94782 whole entry, looked up): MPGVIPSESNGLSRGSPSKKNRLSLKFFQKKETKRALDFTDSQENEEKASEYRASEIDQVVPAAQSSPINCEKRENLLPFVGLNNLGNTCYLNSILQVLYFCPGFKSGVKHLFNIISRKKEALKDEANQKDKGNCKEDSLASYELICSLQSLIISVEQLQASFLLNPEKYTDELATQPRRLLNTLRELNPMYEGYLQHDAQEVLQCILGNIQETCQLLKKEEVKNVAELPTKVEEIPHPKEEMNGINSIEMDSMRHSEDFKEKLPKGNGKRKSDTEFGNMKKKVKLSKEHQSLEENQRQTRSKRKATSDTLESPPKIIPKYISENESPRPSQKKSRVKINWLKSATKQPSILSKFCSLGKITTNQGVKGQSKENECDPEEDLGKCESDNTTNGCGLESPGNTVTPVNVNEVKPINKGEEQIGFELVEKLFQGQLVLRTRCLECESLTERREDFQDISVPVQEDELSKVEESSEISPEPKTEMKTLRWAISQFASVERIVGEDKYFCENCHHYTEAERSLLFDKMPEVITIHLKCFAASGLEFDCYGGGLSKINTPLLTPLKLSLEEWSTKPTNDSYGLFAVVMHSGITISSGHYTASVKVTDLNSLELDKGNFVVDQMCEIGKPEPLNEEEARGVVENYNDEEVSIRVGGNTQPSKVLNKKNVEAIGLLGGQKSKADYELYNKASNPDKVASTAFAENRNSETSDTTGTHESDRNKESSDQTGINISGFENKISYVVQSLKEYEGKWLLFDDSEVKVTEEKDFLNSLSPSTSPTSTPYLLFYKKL
# Sequence of Luciferin 4-monooxygenase (Photinus pyralis) (P08659 whole entry, looked up): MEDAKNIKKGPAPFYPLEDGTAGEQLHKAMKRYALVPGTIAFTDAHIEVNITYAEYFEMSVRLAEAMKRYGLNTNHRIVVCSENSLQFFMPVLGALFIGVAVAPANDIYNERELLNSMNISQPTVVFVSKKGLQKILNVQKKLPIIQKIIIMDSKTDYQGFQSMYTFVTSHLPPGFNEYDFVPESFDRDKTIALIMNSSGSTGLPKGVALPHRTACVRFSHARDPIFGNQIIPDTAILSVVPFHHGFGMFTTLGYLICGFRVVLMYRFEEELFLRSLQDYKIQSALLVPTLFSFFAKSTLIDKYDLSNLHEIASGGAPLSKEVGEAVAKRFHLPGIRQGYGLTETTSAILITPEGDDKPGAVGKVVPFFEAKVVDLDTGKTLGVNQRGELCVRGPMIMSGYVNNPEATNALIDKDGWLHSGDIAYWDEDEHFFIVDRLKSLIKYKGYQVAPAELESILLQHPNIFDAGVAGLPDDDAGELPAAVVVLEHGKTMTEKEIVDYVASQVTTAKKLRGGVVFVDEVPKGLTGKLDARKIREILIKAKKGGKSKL
smiles,measurement,setting,value
CN1CC(=O)N=C1N,"activity change, negative = inhibition",[1],4.35% (inactive)
same,max response,[1]; [6],5.89%
same,max response,[1]; [7],9.11%
same,Potency,[2],inactive
same,Potency,[3],inactive
same,"activity, negative = inhibition",[4]; parasite line A,1.94% (inactive)
same,"activity, negative = inhibition",[4]; parasite line B,0.298% (inactive)
same,Potency,3D7,inactive
same,Potency,C2A,inactive
same,Potency,CP217,inactive
same,Potency,CP237,inactive
same,Potency,CP238,inactive
same,Potency,CP252,inactive
same,Potency,CP291,inactive
same,Potency,CP297,inactive
same,Potency,ECU,inactive
same,Potency,HB3,inactive
same,Potency,PAD,inactive
same,Potency,PC26,inactive
same,Potency,SC27B,inactive
CCCC(=O)O[C@]1(C(=O)CO)CCC2[C@@H]3CCC4=CC(=O)CC[C@]4(C)C3C(O)C[C@]21C (stereo partly drawn),"activity change, negative = inhibition",[1],9.93% (inactive)
same,max response,[1]; [6],7.86%
same,max response,[1]; [7],23.2%
same,Potency,[2],inactive
same,Potency,[3],inactive
same,"activity, negative = inhibition",[4]; parasite line A,6.2% (inactive)
same,"activity, negative = inhibition",[4]; parasite line B,17.5% (inactive)
same,Potency,3D7,inactive
same,Potency,C2A,inactive
same,Potency,CP217,inactive
same,Potency,CP237,inactive
same,Potency,CP238,inactive
same,Potency,CP252,inactive
same,Potency,CP291,inactive
same,Potency,CP297,inactive
same,Potency,ECU,inactive
same,Potency,HB3,inactive
same,Potency,PAD,inactive
same,Potency,PC26,inactive
same,Potency,SC27B,inactive
OCC1OC([S-])[C@H](O)C(O)C1O.[Au+] (stereo partly drawn),"activity change, negative = inhibition",[1],9.01% (inactive)
same,max response,[1]; [6],5.52%
same,max response,[1]; [7],19.8%
same,Potency,[2],inactive
same,Potency,[3],inactive
same,"activity, negative = inhibition",[4]; parasite line A,-14% (inactive)
same,"activity, negative = inhibition",[4]; parasite line B,-7.29% (inactive)
same,Potency,3D7,inactive
same,Potency,C2A,inactive
same,Potency,CP217,inactive
same,Potency,CP237,inactive
same,Potency,CP238,inactive
same,Potency,CP252,inactive
same,Potency,CP291,inactive
same,Potency,CP297,inactive
same,Potency,ECU,inactive
same,Potency,HB3,inactive
same,Potency,PAD,inactive
same,Potency,PC26,inactive
same,Potency,SC27B,inactive
Cc1cc(O)c(C=O)c2c1C(=O)Oc1c(C)c(O)c3c(c1O2)C(O)OC3=O (stereo not drawn),"activity change, negative = inhibition",[1],13.7% (inactive)
same,max response,[1]; [6],7.17%
same,max response,[1]; [7],21%
same,Potency,[2],39.8 µM (active)
CC1(C)OC2CO[C@]3(COS(N)(=O)=O)OC(C)(C)OC3C2O1 (stereo partly drawn),"activity change, negative = inhibition",[1],-0.118% (inactive)
same,max response,[1]; [6],7.1%
same,max response,[1]; [7],8.91%
same,Potency,[2],inactive
same,Potency,[3],inactive
same,"activity, negative = inhibition",[4]; parasite line A,6.34% (inactive)
same,"activity, negative = inhibition",[4]; parasite line B,12.5% (inactive)
same,Potency,3D7,inactive
same,Potency,C2A,inactive
same,Potency,CP217,inactive
same,Potency,CP237,inactive
same,Potency,CP238,inactive
same,Potency,CP252,inactive
same,Potency,CP291,inactive
same,Potency,CP297,inactive
same,Potency,ECU,inactive
same,Potency,HB3,inactive
same,Potency,PAD,inactive
same,Potency,PC26,inactive
same,Potency,SC27B,inactive
COc1cc(C2c3cc4c(cc3C(O[C@@H]3OC5COC(c6cccs6)OC5C(O)C3O)C3COC(=O)C23)OCO4)cc(OC)c1O (stereo partly drawn),Potency,[1],5.01 µM (active)
same,max response,[1]; [6],22.3%
same,max response,[1]; [7],-100%
same,Potency,[2],inactive
same,Potency,[3],inactive
same,Potency,[4]; parasite line A,1.12 µM (active)
same,Potency,[4]; parasite line B,2 µM (active)
same,Potency,3D7,2 µM (active)
same,Potency,C2A,2.24 µM (active)
same,Potency,CP217,2 µM (active)
same,Potency,CP237,2.24 µM (active)
same,Potency,CP238,2 µM (active)
same,Potency,CP252,1.12 µM (active)
same,Potency,CP291,4.26 µM (active)
same,Potency,CP297,4.78 µM (active)
same,Potency,ECU,2.51 µM (active)
same,Potency,HB3,3.16 µM (active)
same,Potency,PAD,2 µM (active)
same,Potency,PC26,3.79 µM (active)
same,Potency,SC27B,3.16 µM (active)
COc1ccc2cc(C(C)CO)ccc2c1 (stereo not drawn),"activity change, negative = inhibition",[1],8.58% (inactive)
same,max response,[1]; [6],13.8%
same,max response,[1]; [7],24.6%
same,Potency,[2],inactive
same,Potency,[3],inactive
same,"activity, negative = inhibition",[4]; parasite line A,12.4% (inactive)
same,"activity, negative = inhibition",[4]; parasite line B,6.41% (inactive)
same,Potency,3D7,inactive
same,Potency,C2A,inactive
same,Potency,CP217,inactive
same,Potency,CP237,inactive
same,Potency,CP238,inactive
same,Potency,CP252,inactive
same,Potency,CP291,inactive
same,Potency,CP297,inactive
same,Potency,ECU,inactive
same,Potency,HB3,inactive
same,Potency,PAD,inactive
same,Potency,PC26,inactive
same,Potency,SC27B,inactive
CC(=O)N[C@H](CC(C)C)C(=O)O,"activity change, negative = inhibition",[1],6.38% (inactive)
same,max response,[1]; [6],8.9%
same,max response,[1]; [7],16.6%
same,Potency,[2],inactive
same,Potency,[3],inactive
same,"activity, negative = inhibition",[4]; parasite line A,-8.85% (inactive)
same,"activity, negative = inhibition",[4]; parasite line B,9.6% (inactive)
same,Potency,3D7,inactive
same,Potency,C2A,inactive
same,Potency,CP217,inactive
same,Potency,CP237,inactive
same,Potency,CP238,inactive
same,Potency,CP252,inactive
same,Potency,CP291,inactive
same,Potency,CP297,inactive
same,Potency,ECU,inactive
same,Potency,HB3,inactive
same,Potency,PAD,inactive
same,Potency,PC26,inactive
same,Potency,SC27B,inactive
COC1C=CO[C@@]2(C)Oc3c(C)c(O)c4c(O)c(c5c(nc6cc(C)ccn65)c4c3C2=O)NC(=O)/C(C)=C\C=CC(C)C(O)[C@@H](C)C(O)C(C)[C@@H](OC(C)=O)C1C (stereo partly drawn),"activity change, negative = inhibition",[1],-13.7% (inactive)
same,max response,[1]; [6],-0.865%
same,max response,[1]; [7],-14.4%
same,Potency,[3],inactive
same,Potency,[4]; parasite line A,14.1 µM (active)
same,Potency,[4]; parasite line B,10 µM (active)
same,Potency,3D7,12.6 µM (active)
same,Potency,C2A,10 µM (active)
same,Potency,CP217,10 µM (active)
same,Potency,CP237,8.91 µM (active)
same,Potency,CP238,10 µM (active)
same,Potency,CP252,10 µM (active)
same,Potency,CP291,13.5 µM (active)
same,Potency,CP297,4.26 µM (active)
same,Potency,ECU,12.6 µM (active)
same,Potency,HB3,11.2 µM (active)
same,Potency,PAD,3.16 µM (active)
same,Potency,PC26,1.2 µM (active)
same,Potency,SC27B,12.6 µM (active)
CC(=O)OC1CCC2C3CCc4cc(O)ccc4C3CCC12C (stereo not drawn),"activity change, negative = inhibition",[1],-1.06% (inactive)
same,max response,[1]; [6],7.54%
same,max response,[1]; [7],8.25%
same,Potency,[3],inactive
same,"activity, negative = inhibition",[4]; parasite line A,6.77% (inactive)
same,"activity, negative = inhibition",[4]; parasite line B,4.39% (inactive)
same,Potency,3D7,inactive
same,Potency,C2A,inactive
same,Potency,CP217,inactive
same,Potency,CP237,inactive
same,Potency,CP238,inactive
same,Potency,CP252,inactive
same,Potency,CP291,inactive
same,Potency,CP297,inactive
same,Potency,ECU,inactive
same,Potency,HB3,inactive
same,Potency,PAD,inactive
same,Potency,PC26,inactive
same,Potency,SC27B,inactive
C[C@]1(c2ccccc2)OC(C(=O)O)=CC1=O,Potency,[5],inactive
same,"activity change, negative = inhibition",[1],-2% (inactive)
same,max response,[1]; [6],-4.61%
same,max response,[1]; [7],-6.08%
same,Potency,[2],inactive
same,Potency,[3],inactive
same,"activity, negative = inhibition",[4]; parasite line A,4.24% (inactive)
same,"activity, negative = inhibition",[4]; parasite line B,8.18% (inactive)
same,Potency,3D7,inactive
same,Potency,C2A,inactive
same,Potency,CP217,inactive
same,Potency,CP237,inactive
same,Potency,CP238,inactive
same,Potency,CP252,inactive
same,Potency,CP291,inactive
same,Potency,CP297,inactive
same,Potency,ECU,inactive
same,Potency,HB3,inactive
same,Potency,PAD,inactive
same,Potency,PC26,inactive
same,Potency,SC27B,inactive
